In all, about 400,000 compounds went through this assay and about 2,100 (0.53%) were called active. Inconclusive results (about 14%) are left out. How the calls were made is not given here. Many of the other results were omitted from the sample, so actives are more common in it than they were.

Chain of Ataxin-2 (Homo sapiens) (Q99700 whole entry): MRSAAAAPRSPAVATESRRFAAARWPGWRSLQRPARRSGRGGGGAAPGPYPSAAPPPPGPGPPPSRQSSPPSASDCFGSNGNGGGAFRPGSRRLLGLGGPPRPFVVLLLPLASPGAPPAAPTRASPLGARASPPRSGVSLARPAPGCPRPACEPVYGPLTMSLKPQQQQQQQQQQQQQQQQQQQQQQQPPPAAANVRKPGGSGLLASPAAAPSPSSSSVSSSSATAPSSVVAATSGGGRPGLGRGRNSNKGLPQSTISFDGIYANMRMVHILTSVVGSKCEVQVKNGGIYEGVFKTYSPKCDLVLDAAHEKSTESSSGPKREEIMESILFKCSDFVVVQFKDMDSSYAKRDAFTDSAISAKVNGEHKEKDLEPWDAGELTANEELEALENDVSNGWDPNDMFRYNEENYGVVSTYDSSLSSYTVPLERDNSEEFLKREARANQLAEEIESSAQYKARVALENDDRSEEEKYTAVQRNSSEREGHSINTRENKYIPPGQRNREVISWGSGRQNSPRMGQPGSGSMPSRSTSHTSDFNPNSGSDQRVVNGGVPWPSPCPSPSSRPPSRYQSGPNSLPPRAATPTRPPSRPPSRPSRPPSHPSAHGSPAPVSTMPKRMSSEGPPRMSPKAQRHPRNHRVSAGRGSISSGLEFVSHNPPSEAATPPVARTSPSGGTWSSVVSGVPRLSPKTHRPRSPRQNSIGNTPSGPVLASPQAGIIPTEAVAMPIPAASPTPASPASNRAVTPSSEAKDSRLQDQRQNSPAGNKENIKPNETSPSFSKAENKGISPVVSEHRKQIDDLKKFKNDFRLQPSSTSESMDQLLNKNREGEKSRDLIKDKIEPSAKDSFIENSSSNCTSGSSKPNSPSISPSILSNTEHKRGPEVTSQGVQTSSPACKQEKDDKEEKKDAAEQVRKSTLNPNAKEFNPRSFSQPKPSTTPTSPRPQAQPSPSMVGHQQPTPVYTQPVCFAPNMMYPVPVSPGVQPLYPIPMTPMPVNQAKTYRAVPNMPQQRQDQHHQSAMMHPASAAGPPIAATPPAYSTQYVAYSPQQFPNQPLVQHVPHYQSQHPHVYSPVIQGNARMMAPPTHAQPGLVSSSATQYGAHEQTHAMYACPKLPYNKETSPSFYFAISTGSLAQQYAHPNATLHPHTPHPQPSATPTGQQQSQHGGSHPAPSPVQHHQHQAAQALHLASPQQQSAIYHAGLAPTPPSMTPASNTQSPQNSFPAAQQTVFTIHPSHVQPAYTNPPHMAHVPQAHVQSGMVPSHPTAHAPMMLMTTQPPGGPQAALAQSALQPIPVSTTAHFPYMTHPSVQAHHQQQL

The assay addresses Ataxin-2 (Homo sapiens) (UniProt Q99700). Briefly: qHTS for Inhibitors of ATXN expression. Format: functional. (In general: Quantitative high-throughput screening tests each substance at several concentrations.)
With `CNC(=O)c1cc(NC(=O)CCn2nc(-c3ccccc3)c3ccccc3c2=O)ccc1OC`, the Potency result is “inactive”.

For `C=CCn1c(=N)c(C(=O)NCCCOC)cc2c(=O)n3cc(C)ccc3nc21`, the Potency entry is “inactive”.

With `Cc1ccc2nc(-c3ccccc3)c(Cc3cccc(F)c3)n2c1`, the Potency is 31.6 µM (active).

In the case of `O=C(OCCN1C(=O)c2cccc3c(N4CCOCC4)ccc(c23)C1=O)c1cccc(Cl)c1`, the Potency entry was “inactive”.

Consider `C=CC[C@H](CC(=O)N(CCO)Cc1ccccc1)C(=O)N[C@H](COC(=O)[C@@H](CC=C)CC(=O)OC(C)(C)C)c1ccccc1`, for which the Potency was 35.5 µM (active).

For `O=c1c2ccccc2nc(/C=C/c2c[nH]c3ccccc23)n1CCO`, the Potency entry is “inactive”.

Consider `CC(=O)OCCn1c2nc(=O)[nH]c(=O)c-2nc2cc(C)c(C)cc21`, for which the Potency entry is “inactive”.

`COc1cc(/C=C2/C(=N)N3N=C(CC(=O)N4CCOCC4)SC3=NC2=O)ccc1OCc1ccccc1`: the Potency entry is “inactive”.

Take `CN=c1sc2c(n1C)C(=O)c1ccccc1C2=O`: the Potency is 39.8 µM (active).

As to `COC1=C(OC)C(=O)C(Sc2ccc3ccccc3c2)=CC1=O`, the Potency was 33.6 µM (active).

Regarding `COc1ccc(-c2nn(-c3ccccc3)cc2/C=N/N=C(N)N)cc1OC`, the Potency was 39.8 µM (active).

For `OC(CNCCc1ccc(C(F)(F)F)cc1)COc1ccc2ccccc2c1` (stereo not drawn), the Potency was 25.1 µM (active).

In the case of `Clc1cccc(N/N=C/c2ccc(N3CCOCC3)s2)c1`, the Potency is 39.8 µM (active).

With `Sc1nnc(-c2ccco2)n1-c1ccc(Br)cc1`, the Potency entry is “inactive”.

Take `O=C(c1cc(-c2ccc(F)cc2)nc2ccccc12)N1CCN(C2CCS(=O)(=O)C2)CC1` (stereo not drawn): the Potency result was “inactive”.

Regarding `CN1C2CCC1/C(=C/c1cccn1C)C(=O)/C2=C\c1cccn1C`, the Potency result is “inactive”.

In the case of `O=C(NC1CCCC1)c1cccc2c1C(=O)c1ccc(/C=C/c3ccccc3)cc1S2(=O)=O`, the Potency result is “inactive”.

Regarding `COc1ccc(-c2cc3ccc(O)c(CN4CCC(C)CC4)c3oc2=O)cc1OC`, the Potency result was “inactive”.

Regarding `CSCCC(NC(=O)COc1ccccc1)C(=O)N(C)Cc1c(F)cccc1Cl` (stereo not drawn), the Potency result is “inactive”.

In the case of `CCCCCCCCNCCS(=O)(=O)NCc1ccccc1`, the Potency is 31.6 µM (active).

Take `CNC(=O)C(=O)Nc1cc2c3c(c1)CCC(=O)N3CCC2`: the Potency entry is “inactive”.

`CCCCN(CCCC)C(=O)c1cc2c(=O)n3cccc(C)c3nc2s1`: the Potency entry was “inactive”.

`CN(C)S(=O)(=O)c1ccc(SCC(=O)Nc2cccc(S(=O)(=O)N3CCCC3)c2)nc1`: the Potency entry is “inactive”.

In the case of `CCOc1cc(/C=C2/C(=N)N3C(=NC2=O)SN=C3S(=O)(=O)CC)ccc1OC(=O)c1ccco1`, the Potency entry was “inactive”.

Consider `O=C(Nc1ccc(F)cc1)c1nc(S(=O)(=O)Cc2ccccc2)ncc1Cl`, for which the Potency was 25.1 µM (active).

Take `COC(=O)c1ccc(CSc2cc(C)c3ccccc3n2)o1`: the Potency result is “inactive”.

As for `CCOC(=O)C1=C(Nc2ccccc2)S/C(=C\c2ccc(OCC(=O)O)c(OCC)c2)C1=O`, the Potency entry is “inactive”.

In the case of `Cc1cc(S(=O)(=O)N2CCCC2)ccc1OCC(=O)Nc1ccc(C(N)=O)cc1`, the Potency entry is “inactive”.

As to `CCN(CC)CCCNC(=O)c1cn(-c2cccc(OC)c2)c(=O)c2ccccc12`, the Potency result is “inactive”.

For `O=C(CCl)N(c1ccccc1)C1CCS(=O)(=O)C1` (stereo not drawn), the Potency was 17.8 µM (active).

For `CCCn1nc(NC(C)=O)c2cc3cccc(C)c3nc21`, the Potency entry is “inactive”.

On to `Cc1ccc(-c2nc(Nc3ccc(N4CCOCC4)cc3)c3ccccc3n2)cc1`, for which the Potency entry was “inactive”.

`Cc1nn(Cc2ccc(Cl)cc2Cl)c(C)c1NC(=O)CCl`: the Potency was 25.1 µM (active).

`O=C(C[C@H]1C[C@H](C(=O)N2CCCCC2)[C@@]2(CCc3ccccc3)c3[nH]c4cc(-c5ccco5)ccc4c3CCN2C1=O)NCCN1CCOCC1`: the Potency was 31.6 µM (active).

In the case of `Cc1ccc(-n2[nH]c(C)c(/C=N/Nc3ccc([N+](=O)[O-])cc3[N+](=O)[O-])c2=O)cc1`, the Potency is 14.1 µM (active).

Take `Nc1c(C(=O)NCc2ccc(Cl)cc2)sc2nc(-c3ccc(F)cc3)ccc12`: the Potency result was “inactive”.

On to `c1ccc(N2CC3CCc4ccccc4C3=N2)cc1` (stereo not drawn), for which the Potency entry is “inactive”.

In the case of `O=C(Oc1ccc2ccc(=O)oc2c1)c1cccs1`, the Potency result is “inactive”.

On to `CC(C)(C)c1cc(CP(=O)(c2ccccc2)c2ccccc2)cc(C(C)(C)C)c1O`, for which the Potency result is “inactive”.

For the compound `CCOC(=O)N1CCC(NC(=O)c2cc(C(=O)Nc3ccc(F)cc3F)ccc2CO)CC1`, the Potency entry is “inactive”.

For `COc1cc(/C=C2\CCc3c2nc2ccccc2c3C(=O)O)cc(OC)c1OC`, the Potency entry is “inactive”.

As for `CN(C)c1ccc(/C=N/NC(=O)c2ccc3[nH]cnc3c2)cc1`, the Potency result is “inactive”.

As to `Nc1ccc(Br)c2cccnc12`, the Potency result is “inactive”.

In the case of `Cc1cccc(Cl)c1OCCCn1ccnc1`, the Potency entry is “inactive”.

Regarding `Nc1nc(O)c(CCCOc2ccc(NC(=O)CBr)cc2)c(-c2ccccc2)n1`, the Potency is 25.1 µM (active).

Turning to `CCCCN1C(=O)c2cccc3cc(O)cc(c23)C1=O`, the Potency result is “inactive”.

On to `CCN(CC)c1ccc(C(=O)OCC(=O)N(C(C)C)C(C)C)cc1`, for which the Potency result is “inactive”.

As for `CC(=O)N1CCc2ccc(S(=O)(=O)N3CCc4ccccc43)cc21`, the Potency result was “inactive”.

For the compound `O=C(CN1C(=O)NC2(CCCCC2)C1=O)Oc1ccc2c(C(F)(F)F)cc(=O)oc2c1`, the Potency entry is “inactive”.

On to `Cc1ccc(NC(=O)CSCC(=O)OCc2cc(=O)oc3cc(O)ccc23)c(C)c1`, for which the Potency entry was “inactive”.

For `CCOC(=O)Cc1csc(NC(=O)CN2CCN(c3ccccc3)CC2)n1`, the Potency result was “inactive”.

In the case of `CCCCCn1nc(-c2ccccc2)c2nc3ccccc3nc21`, the Potency result is “inactive”.

On to `O=S(=O)(c1ccc(F)cc1)N(CC(O)Cn1c2ccccc2c2ccccc21)c1ccccc1` (stereo not drawn), for which the Potency was 22.4 µM (active).

With `Cc1ccc(NC(=O)CSc2nc3ccccc3c(=O)n2CCCC(=O)NCCCN2CCOCC2)cc1`, the Potency result was “inactive”.

Consider `O=C(Nc1nc2ccccc2s1)c1cc2c(s1)-c1ccccc1OC2`, for which the Potency result was “inactive”.

As for `COc1ccc(CC(=O)NNC2=Nc3cccc4cccc2c34)cc1`, the Potency result was “inactive”.

In the case of `CCc1ccc(-c2cn3nc(C)c(C)nc3n2)cc1`, the Potency entry was “inactive”.

Regarding `O=C(CSc1nnc(-c2cccc(Br)c2)o1)N1CCNC1=O`, the Potency result is “inactive”.

Consider `Cc1cccc(OCC(=O)Nc2ccc3nc(Nc4cccc(Cl)c4)cc(C)c3c2)c1`, for which the Potency result is “inactive”.

For `O=C1c2ccccc2-c2ncnc3c(N4CCOCC4)cc(N4CCOCC4)c1c23`, the Potency was 17.8 µM (active).

Turning to `CCN(CC)c1ccc(C(=C2C=CC(=[N+](CC)CC)C=C2)c2ccc(N(CC)CC)cc2)cc1`, the Potency was 10 µM (active).

Consider `CN(C)c1ccc(/C=N/NC(=O)c2nnn(-c3nonc3N)c2COc2ccc(F)cc2)cc1`, for which the Potency entry was “inactive”.

Turning to `C[C@H](O)[C@@H]1C(=O)N2CCc3c([nH]c4ccccc34)[C@@H]2C[C@@H]1N(C)C(=O)c1ccco1`, the Potency entry was “inactive”.

The record behind these values is ChEMBL document CHEMBL1201862, “PubChem BioAssay data set” (2004).
